We go through 18 compounds from PubChem BioAssay (EPA / NIEHS).

Results filed as inconclusive are left out. Active and inactive are the calls of the source. The calls were made as follows: active = hit-call score of the fitted dose curve at least 0.9, where 1 is the maximum; inconclusive = response in the unintended direction; inactive = score below 0.9.

Assay [1] has as its target human Colony Stimulating Factor 1 Receptor (CSF1R), CSF1R (gene 1436) (UniProt P07333). The experiment in a line: NVS_ENZ_hCSF1R: NovaScreen (NVS) Enzymatic Assay for human Colony Stimulating Factor 1 Receptor (CSF1R) (AID 2283150). The essentials: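 Cell-free recombinant human CSF1R kinase with fluorescent substrate, product separated by electrophoretic mobility shift; read 1 h after dosing. Primary screen at 25 uM in duplicate, actives then in concentration-response up to 50 uM, relative to DMSO.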

For assay [2], the target named is human Fibroblast Growth Factor Receptor 1 (FGFR1), FGFR1 (gene 2260) (UniProt P11362). The experiment in a line: NVS_ENZ_hFGFR1: NovaScreen (NVS) Enzymatic Assay for human Fibroblast Growth Factor Receptor 1 (FGFR1) (AID 2283159). The method, boiled down:
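Cell-free recombinant kinase with fluorescent substrate, product separated by electrophoretic mobility shift; read 1 hour after dosing, loss of signal relative to DMSO. Initial screen in duplicate at 25 uM, actives followed in concentration series.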

Assay [3] has as its target human Casein Kinase 2- alpha 2 beta 2 (CK2a2b2), CSNK2A1 (gene 1457) (UniProt P68400). The experiment in a line: NVS_ENZ_hCK2a2b2: NovaScreen (NVS) Enzymatic Assay for human Casein Kinase 2- alpha 2 beta 2 (CK2a2b2) (AID 2283147). The essentials: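 Cell-free recombinant CK2 α2β2 holoenzyme with a fluorescent peptide substrate; product separated by electrophoretic mobility shift and read 1 h after dosing. Single-point screen at 25 uM in duplicate; actives were followed with concentration-response up to 50 uM versus DMSO.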

The target of assay [4] is human Caspase 8 (CASP8), CASP8 (gene 841) (UniProt Q14790). Nature of the assay: NVS_ENZ_hCASP8: NovaScreen (NVS) Enzymatic Assay for human Caspase 8 (CASP8) (AID 2283146). The method, boiled down: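 E. coli-expressed enzyme was used in a cell-free fluorogenic substrate assay read 1 h after dosing. Loss of signal was scored relative to DMSO, and the primary screen was run in duplicate at 25 uM.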

Assay [5] has as its target human Ephrin type-B Receptor 1 (EphB1), EPHB1 (gene 2047) (UniProt P54762). The experiment in a line: NVS_ENZ_hEphB1: NovaScreen (NVS) Enzymatic Assay for human Ephrin type-B Receptor 1 (EphB1) (AID 2283154). The essentials: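 Cell-free kinase assay with recombinant enzyme, fluorescent substrate and electrophoretic mobility-shift separation of substrate and product; read 1 h after dosing. Single-concentration duplicate screen at 25 uM; loss of signal versus DMSO baseline.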

Assay [6] addresses human IkappaB Kinase alpha (IKKa), CHUK (gene 1147) (UniProt O15111). The experiment in a line: NVS_ENZ_hIKKa: NovaScreen (NVS) Enzymatic Assay for human IkappaB Kinase alpha (IKKa) (AID 2283167). The essentials: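 Cell-free recombinant human IKKa with fluorescent substrate, product separated by electrophoretic mobility shift; read 1 hour after dosing. Primary screen duplicate at 25 uM, actives then concentration-response up to 50 uM; loss of signal relative to DMSO.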

Assay [7] has as its target human Casein Kinase 1-delta (CK1D), CSNK1D (gene 1453) (UniProt P48730). Nature of the assay: NVS_ENZ_hCK1D: NovaScreen (NVS) Enzymatic Assay for human Casein Kinase 1-delta (CK1D) (AID 2283148). The essentials:
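Recombinant human CK1-delta, cell-free; fluorescent substrate with electrophoretic mobility-shift separation of product, read 1 h after dosing. Single 25 uM duplicate screen, then concentration-response up to 50 uM; loss of signal vs DMSO.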

For assay [8], the target named is human Insulin Receptor (InsR), INSR (gene 3643) (UniProt P06213). Nature of the assay: NVS_ENZ_hInsR: NovaScreen (NVS) Enzymatic Assay for human Insulin Receptor (InsR) (AID 2283168). The method, boiled down:
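Fluorescent substrate phosphorylation by recombinant kinase, product resolved by electrophoretic mobility shift, read 1 h after dosing. Screened in duplicate at 25 uM; hits (e.g., 30% inhibition) run in concentration-response to 50 uM; DMSO as baseline.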

For assay [9], the target named is human Ephrin type-A Receptor 1 (EphA1), EPHA1 (gene 2041) (UniProt P21709). The experiment in a line: NVS_ENZ_hEphA1: NovaScreen (NVS) Enzymatic Assay for human Ephrin type-A Receptor 1 (EphA1) (AID 2283158).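 Also: activity is signal loss versus DMSO meaning EphA1 kinase inhibition.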 The method, boiled down: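 Chemicals first tested in duplicate at 25 uM against recombinant EphA1 with a fluorescent substrate; those passing threshold went to singleton dose-response topping at 50 uM. Activity read 1 h later as mobility-shift fluorescence, loss of signal relative to DMSO.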

The target in assay [10] is Protein deacetylase HDAC6 (Homo sapiens) (UniProt Q9UBN7). Nature of the assay: NVS_ENZ_hHDAC6: NovaScreen (NVS) Enzymatic Assay for human Histone Deacetylase 6 (HDAC6) (AID 2283164). The method, boiled down:
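Recombinant human HDAC6 with fluorescent substrate, 1 h; product separated from substrate by electrophoretic mobility shift. Primary screen in duplicate at 25 uM; actives retested singly in concentration-response up to 50 uM, fitted relative to DMSO.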

Assay [11] addresses CDK2 (gene 1017) (UniProt P24941). The experiment in a line: NVS_ENZ_hCDK2: NovaScreen (NVS) Enzymatic Assay for human Cyclin-Cependent Kinase 2 (CDK2) (AID 2283144). The essentials: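 Cell-free recombinant human CDK2 with fluorescent substrate, product separated by electrophoretic mobility shift; 1 hr read. Primary screen at 25 uM in duplicate, actives retested in concentration-response up to 50 uM; loss of signal versus DMSO.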

Assay [12] deals with human Dual Specificity Protein Phosphatase 3 (DUSP3), DUSP3 (gene 1845) (UniProt P51452). Nature of the assay: NVS_ENZ_hDUSP3: NovaScreen (NVS) Enzymatic Assay for human Dual Specificity Protein Phosphatase 3 (DUSP3) (AID 2283152). The method, boiled down: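 Cell-free assay with recombinant human DUSP3 and fluorogenic substrate, read by fluorescence intensity. Primary screen ran duplicate at 25 uM; actives followed up in concentration series; loss of signal versus DMSO scored.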

Assay [13] has as its target human Elastase, ELANE (gene 1991) (UniProt P08246). The experiment in a line: NVS_ENZ_hElastase: NovaScreen (NVS) Enzymatic Assay for human Elastase (AID 2283153). The method, boiled down:
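Cell-free elastase from human neutrophils, 1.5 h after dosing, activity read by absorbance. Primary screen in duplicate at 25 uM; hits (e.g., 30% inhibition) rerun in singleton concentration-response up to 50 uM, fitted versus DMSO.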

Assay [14] addresses human Ephrin type-A Receptor 2 (EphA2), EPHA2 (gene 1969) (UniProt P29317). Nature of the assay: NVS_ENZ_hEphA2: NovaScreen (NVS) Enzymatic Assay for human Ephrin type-A Receptor 2 (EphA2) (AID 2283155). The method, boiled down: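 Cell-free recombinant EphA2 kinase with specific substrate, 1 h, fluorescence with electrophoretic mobility-shift separation of substrate and product. Primary screen at 25 uM in duplicate; hits retested in singleton concentration-response up to 50 uM, referenced to DMSO.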

Assay [15] addresses Histone deacetylase 3 (Homo sapiens) (UniProt O15379). The experiment in a line: NVS_ENZ_hHDAC3: NovaScreen (NVS) Enzymatic Assay for human Histone Deacetylase 3 (HDAC3) (AID 2283163). The essentials:
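Recombinant human HDAC3 with fluorescent substrate, 1 h after dosing; product separated from substrate by electrophoretic mobility shift and read by fluorescence. Primary screen at 25 uM in duplicate; actives (e.g. ≥30% inhibition) retested in concentration-response up to 50 uM.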

Assay [16] has as its target Glycogen synthase kinase-3 beta (Homo sapiens) (UniProt P49841). The experiment in a line: NVS_ENZ_hGSK3b: NovaScreen (NVS) Enzymatic Assay for human Glycogen Synthase Kinase-3 beta (GSK3b) (AID 2283165). The essentials: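 Recombinant enzyme with specific fluorescent substrate, 1 h, product separated by electrophoretic mobility shift. Primary duplicate screen at 25 uM; actives (e.g. 30% inhibition) followed in singleton concentration-response to 50 uM. Signal loss fitted versus DMSO.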

Assay [17] has as its target human Esterase Plasma (ES), BCHE (gene 590) (UniProt P06276). Nature of the assay: NVS_ENZ_hES: NovaScreen (NVS) Enzymatic Assay for human Esterase Plasma (ES) (AID 2283157). The essentials:
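Chemicals were added to plasma-extracted human enzyme in a cell-free format, and activity was read colorimetrically after 0.25 hour. Activity loss was referenced to DMSO; concentration-response top dose was 50 uM.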

Assay [18] concerns the target human FYN Proto-Oncogene, Src family Tyrosine Kinase (Fyn), FYN (gene 2534) (UniProt P06241). Nature of the assay: NVS_ENZ_hFyn: NovaScreen (NVS) Enzymatic Assay for human FYN Proto-Oncogene, Src family Tyrosine Kinase (Fyn) (AID 2283161). The method, boiled down: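 Recombinant enzyme with fluorescent substrate, product separated by electrophoretic mobility shift; read 1 h after dosing. Duplicate 25 uM single-point screen, actives retested in concentration series; loss of signal vs DMSO.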

Chain of human Fibroblast Growth Factor Receptor 1 (FGFR1), FGFR1 (gene 2260) (P11362 whole entry, looked up): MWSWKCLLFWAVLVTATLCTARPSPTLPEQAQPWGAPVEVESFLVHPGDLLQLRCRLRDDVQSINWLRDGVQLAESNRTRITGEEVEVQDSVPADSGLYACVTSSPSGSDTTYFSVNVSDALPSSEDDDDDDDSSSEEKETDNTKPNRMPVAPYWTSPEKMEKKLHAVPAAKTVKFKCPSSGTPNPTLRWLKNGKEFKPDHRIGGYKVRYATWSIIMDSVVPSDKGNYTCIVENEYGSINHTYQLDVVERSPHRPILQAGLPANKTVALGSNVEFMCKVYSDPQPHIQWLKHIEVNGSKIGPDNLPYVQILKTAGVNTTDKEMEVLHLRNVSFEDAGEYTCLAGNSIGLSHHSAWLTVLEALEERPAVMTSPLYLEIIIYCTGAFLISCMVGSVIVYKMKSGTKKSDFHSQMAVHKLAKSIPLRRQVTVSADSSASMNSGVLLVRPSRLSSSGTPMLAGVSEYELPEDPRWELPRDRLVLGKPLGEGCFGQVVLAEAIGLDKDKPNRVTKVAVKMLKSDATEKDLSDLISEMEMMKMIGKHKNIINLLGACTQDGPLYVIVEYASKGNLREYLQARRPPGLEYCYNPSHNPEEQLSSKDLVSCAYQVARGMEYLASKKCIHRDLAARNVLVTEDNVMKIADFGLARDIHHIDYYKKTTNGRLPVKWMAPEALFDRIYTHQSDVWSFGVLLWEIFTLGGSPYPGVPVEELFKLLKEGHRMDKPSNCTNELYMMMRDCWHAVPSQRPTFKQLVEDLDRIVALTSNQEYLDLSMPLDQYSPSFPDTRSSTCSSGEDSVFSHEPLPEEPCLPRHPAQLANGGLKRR
Chain of human Dual Specificity Protein Phosphatase 3 (DUSP3), DUSP3 (gene 1845) (P51452 whole entry, looked up): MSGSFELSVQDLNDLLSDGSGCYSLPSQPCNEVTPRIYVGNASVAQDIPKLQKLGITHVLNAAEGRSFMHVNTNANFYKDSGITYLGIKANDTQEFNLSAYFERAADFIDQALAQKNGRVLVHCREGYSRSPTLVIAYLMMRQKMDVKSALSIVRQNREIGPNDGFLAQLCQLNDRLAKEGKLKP
Chain of human Esterase Plasma (ES), BCHE (gene 590) (P06276 whole entry, looked up): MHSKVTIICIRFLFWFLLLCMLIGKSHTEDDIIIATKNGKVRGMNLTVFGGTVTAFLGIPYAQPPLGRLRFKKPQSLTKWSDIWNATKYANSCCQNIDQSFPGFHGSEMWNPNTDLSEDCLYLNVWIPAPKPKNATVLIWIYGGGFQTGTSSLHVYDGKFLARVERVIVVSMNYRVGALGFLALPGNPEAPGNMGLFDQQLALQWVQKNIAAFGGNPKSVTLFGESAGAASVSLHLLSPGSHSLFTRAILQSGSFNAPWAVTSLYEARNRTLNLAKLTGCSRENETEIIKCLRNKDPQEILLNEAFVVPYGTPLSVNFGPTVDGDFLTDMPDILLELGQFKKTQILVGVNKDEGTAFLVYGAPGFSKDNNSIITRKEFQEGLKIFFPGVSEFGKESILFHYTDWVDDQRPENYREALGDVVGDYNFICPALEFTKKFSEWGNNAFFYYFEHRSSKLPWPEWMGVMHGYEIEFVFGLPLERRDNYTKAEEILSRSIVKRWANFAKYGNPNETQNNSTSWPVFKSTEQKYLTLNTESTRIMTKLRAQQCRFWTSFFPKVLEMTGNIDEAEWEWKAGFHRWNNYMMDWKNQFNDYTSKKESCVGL
Chain of human Ephrin type-A Receptor 1 (EphA1), EPHA1 (gene 2041) (P21709 whole entry, looked up): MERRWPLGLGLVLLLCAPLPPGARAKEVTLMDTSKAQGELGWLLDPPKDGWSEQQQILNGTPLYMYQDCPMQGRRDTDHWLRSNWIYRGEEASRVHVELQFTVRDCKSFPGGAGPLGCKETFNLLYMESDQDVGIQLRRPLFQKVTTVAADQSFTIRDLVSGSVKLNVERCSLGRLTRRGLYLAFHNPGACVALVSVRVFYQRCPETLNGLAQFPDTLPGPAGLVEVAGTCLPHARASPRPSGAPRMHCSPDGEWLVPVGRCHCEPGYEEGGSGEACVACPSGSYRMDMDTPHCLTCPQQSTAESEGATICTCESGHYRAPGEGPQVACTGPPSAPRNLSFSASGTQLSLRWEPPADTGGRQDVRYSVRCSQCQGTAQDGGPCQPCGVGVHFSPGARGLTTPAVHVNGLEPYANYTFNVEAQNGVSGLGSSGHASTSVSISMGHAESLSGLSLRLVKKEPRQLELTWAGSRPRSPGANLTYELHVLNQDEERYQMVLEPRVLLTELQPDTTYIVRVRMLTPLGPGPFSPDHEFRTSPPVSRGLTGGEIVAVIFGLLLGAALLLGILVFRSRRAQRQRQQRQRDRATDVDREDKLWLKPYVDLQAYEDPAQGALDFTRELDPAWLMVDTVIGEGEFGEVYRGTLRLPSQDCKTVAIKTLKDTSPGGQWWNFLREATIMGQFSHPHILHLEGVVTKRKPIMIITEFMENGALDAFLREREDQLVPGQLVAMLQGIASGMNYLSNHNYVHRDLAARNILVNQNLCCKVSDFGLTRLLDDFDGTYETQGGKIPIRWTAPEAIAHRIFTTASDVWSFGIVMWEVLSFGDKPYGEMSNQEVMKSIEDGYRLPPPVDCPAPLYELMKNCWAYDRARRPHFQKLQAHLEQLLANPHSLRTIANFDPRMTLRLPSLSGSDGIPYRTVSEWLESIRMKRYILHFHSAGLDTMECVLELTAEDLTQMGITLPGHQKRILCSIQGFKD
Chain of human Elastase, ELANE (gene 1991) (P08246 whole entry, looked up): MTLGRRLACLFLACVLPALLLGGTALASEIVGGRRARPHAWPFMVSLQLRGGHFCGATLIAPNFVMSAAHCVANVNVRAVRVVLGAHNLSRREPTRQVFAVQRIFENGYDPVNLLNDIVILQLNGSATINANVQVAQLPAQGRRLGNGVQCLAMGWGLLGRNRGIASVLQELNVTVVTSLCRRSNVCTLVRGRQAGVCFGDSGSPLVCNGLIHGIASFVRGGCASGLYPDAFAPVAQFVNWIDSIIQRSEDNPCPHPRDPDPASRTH
Chain of human Casein Kinase 2- alpha 2 beta 2 (CK2a2b2), CSNK2A1 (gene 1457) (P68400 whole entry, looked up): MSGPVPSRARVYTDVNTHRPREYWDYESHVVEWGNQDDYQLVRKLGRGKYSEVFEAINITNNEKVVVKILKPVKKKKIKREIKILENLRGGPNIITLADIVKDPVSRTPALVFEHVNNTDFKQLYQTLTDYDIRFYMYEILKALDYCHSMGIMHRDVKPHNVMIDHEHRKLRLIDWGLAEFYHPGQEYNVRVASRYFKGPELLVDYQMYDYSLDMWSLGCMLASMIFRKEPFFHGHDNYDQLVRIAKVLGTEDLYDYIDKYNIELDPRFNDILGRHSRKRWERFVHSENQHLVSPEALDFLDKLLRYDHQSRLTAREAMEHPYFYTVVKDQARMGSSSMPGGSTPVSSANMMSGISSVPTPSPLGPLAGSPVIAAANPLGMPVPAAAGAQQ
Chain of human Ephrin type-A Receptor 2 (EphA2), EPHA2 (gene 1969) (P29317 whole entry, looked up): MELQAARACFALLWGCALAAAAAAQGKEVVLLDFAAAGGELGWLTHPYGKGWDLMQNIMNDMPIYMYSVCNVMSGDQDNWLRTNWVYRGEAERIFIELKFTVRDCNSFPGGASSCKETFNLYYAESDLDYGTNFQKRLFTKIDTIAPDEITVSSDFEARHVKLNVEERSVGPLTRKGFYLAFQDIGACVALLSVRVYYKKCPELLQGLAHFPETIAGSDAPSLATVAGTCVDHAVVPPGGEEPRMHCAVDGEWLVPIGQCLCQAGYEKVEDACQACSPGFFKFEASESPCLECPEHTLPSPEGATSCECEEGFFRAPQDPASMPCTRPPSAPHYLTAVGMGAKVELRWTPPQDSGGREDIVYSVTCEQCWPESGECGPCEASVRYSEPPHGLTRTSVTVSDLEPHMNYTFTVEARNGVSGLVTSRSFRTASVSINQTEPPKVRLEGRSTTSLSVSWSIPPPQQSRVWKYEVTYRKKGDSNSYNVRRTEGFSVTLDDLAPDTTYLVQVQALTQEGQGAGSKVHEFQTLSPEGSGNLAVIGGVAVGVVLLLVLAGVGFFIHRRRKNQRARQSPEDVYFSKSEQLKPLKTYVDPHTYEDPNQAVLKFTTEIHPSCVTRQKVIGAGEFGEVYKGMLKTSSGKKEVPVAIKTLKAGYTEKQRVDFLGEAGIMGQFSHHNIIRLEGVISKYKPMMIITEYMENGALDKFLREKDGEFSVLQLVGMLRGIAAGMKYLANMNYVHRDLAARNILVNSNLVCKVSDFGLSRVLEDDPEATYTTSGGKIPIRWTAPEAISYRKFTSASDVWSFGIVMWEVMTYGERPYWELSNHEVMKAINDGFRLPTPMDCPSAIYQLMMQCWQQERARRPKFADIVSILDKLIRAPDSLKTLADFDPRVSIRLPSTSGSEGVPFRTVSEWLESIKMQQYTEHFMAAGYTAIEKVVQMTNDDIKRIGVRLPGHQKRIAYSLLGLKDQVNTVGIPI
Chain of human IkappaB Kinase alpha (IKKa), CHUK (gene 1147) (O15111 whole entry, looked up): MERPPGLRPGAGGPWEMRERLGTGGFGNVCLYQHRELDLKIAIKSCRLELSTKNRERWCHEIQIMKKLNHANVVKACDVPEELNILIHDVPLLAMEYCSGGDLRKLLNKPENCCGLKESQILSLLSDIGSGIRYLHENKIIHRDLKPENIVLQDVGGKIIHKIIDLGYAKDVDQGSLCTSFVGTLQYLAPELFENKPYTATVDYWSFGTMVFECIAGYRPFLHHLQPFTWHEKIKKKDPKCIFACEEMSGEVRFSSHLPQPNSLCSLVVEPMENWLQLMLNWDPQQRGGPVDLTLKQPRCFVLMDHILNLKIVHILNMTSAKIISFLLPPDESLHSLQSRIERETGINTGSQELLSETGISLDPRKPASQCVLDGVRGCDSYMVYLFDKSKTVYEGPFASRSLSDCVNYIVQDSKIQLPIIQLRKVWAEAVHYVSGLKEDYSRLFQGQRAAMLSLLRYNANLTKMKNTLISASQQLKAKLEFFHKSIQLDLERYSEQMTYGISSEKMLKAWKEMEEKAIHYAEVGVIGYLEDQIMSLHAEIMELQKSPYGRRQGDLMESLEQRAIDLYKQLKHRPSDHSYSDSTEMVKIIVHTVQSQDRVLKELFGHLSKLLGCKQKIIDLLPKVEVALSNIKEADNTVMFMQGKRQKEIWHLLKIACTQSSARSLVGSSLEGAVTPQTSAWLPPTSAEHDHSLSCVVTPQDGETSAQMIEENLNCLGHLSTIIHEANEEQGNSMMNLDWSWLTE

In the case of `CC(C)(C)C(O)C(Oc1ccc(Cl)cc1)n1cncn1` (stereo not given), the compound was classed as inactive in [1] and in [2].

For `O=C(Nc1ccccc1)Nc1cnns1`, the AC50 (as a rule, the concentration at which the activity in the assay is half-maximal) in assay [3] is 10.9 µM (active).

Regarding `COc1nn(CSP(=S)(OC)OC)c(=O)s1`, the call in assay [4] was inactive.

As for `O=C(O)COc1ccc(Cl)cc1Cl`, the half-maximal activity concentration (AC50) in [3] was 19.7 µM (active). In addition, the compound was classed as inactive in assay [5] and in assay [6].

For the compound `CCOc1nc(NC)nc(NC(=O)NS(=O)(=O)c2ccccc2C(=O)OC)n1`, the AC50 in assay [7] was 18.4 µM (active).

For `COC(=O)c1ccccc1CS(=O)(=O)NC(=O)Nc1nc(OC)cc(OC)n1`, the compound was called inactive in assay [8].

In the case of `ClC1C(Cl)C(Cl)C(Cl)C(Cl)C1Cl` (stereo not given), the result in [9] and in assay [2] was inactive. Also, in [10], the AC50 is 0.00517 µM (active).

For the compound `CN1CSC(=S)N(C)C1`, the result in [11] was inactive.

Turning to `Oc1cc(Cl)ccc1Oc1ccc(Cl)cc1Cl`, the compound was called inactive in assay [4], in [1], in [12], in assay [13], in [14] and in assay [2].

For the compound `O=C(NC(=O)c1c(F)cccc1F)Nc1ccc(OC(F)(F)C(F)OC(F)(F)F)c(Cl)c1` (stereo not given), the outcome in [13] and in assay [15] was inactive.

In the case of `N#Cc1c(Cl)c(Cl)c(Cl)c(C#N)c1Cl`, the concentration at half-maximal activity (AC50) in [3] was 33.6 µM (active); in assay [12], 17.7 µM (active); in assay [16], 25 µM (active).

With `COP(=O)(OC)OC=C(Cl)Cl`, the concentration at half-maximal activity (AC50) in [17] was 7.13 µM (active).

On to `O=[N+]([O-])/N=C1\NCCN1Cc1ccc(Cl)nc1`, for which the compound was classed as inactive in assay [14] and in [9].

Take `CC(C)N(C(=O)COc1nnc(C(F)(F)F)s1)c1ccc(F)cc1`: the compound was called inactive in assay [11]. In [17], the concentration at half-maximal activity (AC50) is 11.8 µM (active).

As for `COC(=O)c1ccccc1S(=O)(=O)NC(=O)N(C)c1nc(C)nc(OC)n1`, in assay [18], the compound was classed as inactive.

Consider `O=C(O)C(F)(F)C(F)(F)C(F)(F)C(F)(F)C(F)(F)C(F)(F)C(F)(F)F`, for which the result in [12], in assay [13], in [18], in assay [6] and in [8] was inactive.

Take `CNC(=O)/C=C(\C)OP(=O)(OC)OC`: in assay [17], the AC50 is 18.3 µM (active).

`CNC(=O)CSP(=S)(OC)OC`: the call in assay [5], in [14], in assay [9] and in assay [2] was inactive.
